Only some compounds are listed: those with a hit (about 8% of all), similar ones and a draw of the others.
SARS PLpro yeast: inhibitors of SARS-CoV papain-like protease in yeast | S. cerevisiae expressing SARS-CoV PLpro, growth rescue | Potency, µM (highest dose often 32.9 µM), without a hit: at the highest dose activity, positive = growth rescue, usual class: activators | 0.19% of 330,000 active | AID 485353; calls by dose curve; note: potency is the fitted concentration of half-maximal effect; 0% is about no effect; nearly all actives have a fitted effect of over 55% in size
HCMV antiviral: inhibitors of human cytomegalovirus | activity change, negative = inhibition, % at 57.5 µM | HFF cells, HCMV-luciferase reporter, 72 h; hits give low values | AID 1259415 | 4.5% of 410,000 active; in the data active = activity change below about -60%; inconclusive = no clear call, values can overlap the other calls; inactive = above about -39%; note: % is set by controls: 0 for no effect and ±100 for the full control effect
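Screen run at 2 compound doses on HFFs infected with reporter HCMV, MOI 1 PFU/cell. Luciferase activity from cell lysates at 72 h post infection gave inhibition relative to buffer-only and Salinomycin wells.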
FMDV inh: foot and mouth disease virus antiviral activity. Potency, µM (doses to about 57.9 µM), inactives show top-dose activity change, negative = inhibition, most hits filed as inhibitors. FMDV antiviral cell-based qHTS. 1.2% of 410,000 active; calls by dose curve; tested in HEK293T cells; note: read-out not given here; potency is the fitted concentration of half-maximal effect; % is set by controls: 0 for no effect and ±100 for the full control effect; nearly all actives have a fitted effect of over 45% in size
Marburg entry inh: blocks Marburg virus binding to or entry into cells. AID 540276. Marburg virus pseudotyped entry inhibition, cell reporter. Potency, µM (series often up to 37.8 µM), inactives show top-dose activity change, negative = inhibition, most hits filed as inhibitors. 1.8% of 300,000 active; calls by dose curve; tested in HEK293 cells; note: potency is the fitted concentration of half-maximal effect; % is set by controls: 0 for no effect and ±100 for the full control effect
Lassa entry inh: Lassa virus entry inhibition. Lassa virus pseudotype entry inhibition, cell reporter. Potency, µM (series often up to 37.9 µM), without a hit: at the highest dose activity change, negative = inhibition, hits mostly inhibitors. 1.2% of 300,000 active. AID 540256; calls by dose curve; tested in HEK293 cells; note: potency is the fitted concentration of half-maximal effect; % is set by controls: 0 for no effect and ±100 for the full control effect; nearly all actives have a fitted effect of over 50% in size
HCV inhibitor: HCV inhibition; Huh7.5.1 HCVcc-Cre infection, luciferase reporter, 44 h; Potency, µM (highest dose often 41.8 µM), inactives show at the highest dose activity change, negative = inhibition, actives largely listed as inhibitors; 3.4% of 340,000 active; AID 651820; active = well fitted inhibition curve with a large enough effect; inconclusive = small, poorly fitted or top-dose-only effect, or another doubt; inactive = no such curve, though single readings can be large or run the other way; note: potency is the fitted concentration of half-maximal effect; % is set by controls: 0 for no effect and ±100 for the full control effect
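Compounds are dispensed onto cells plated 4 h earlier at 1,000 per well, with HCVcc-Cre virus (about 0.5 moi) added next. Following 44 h of culture, luminescent signal is measured for 15 sec after 15 min with substrate at room temperature.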
Active calls of the source: *; ? = inconclusive; · = no result shown; ! = a repeat was not active; [ ] = dose if it differs, or a comment.

SMILES | SARS PLpro yeast | HCMV antiviral | FMDV inh | Marburg entry inh | Lassa entry inh | HCV inhibitor
O=C(C1CC1)N1CCC(c2nc(-c3ccc(S(=O)(=O)N4CCCC4)cc3)no2)CC1 | -11% | 9 | ? | -22% | -22% | ?
CC(Oc1cccc(Br)c1)C(=O)NNC(=O)c1ccccn1 (stereo not drawn) | -33% | · | 0% | · | · | 5µM*
COc1ccc(NC(=O)CSc2ccc(-c3ccco3)nn2)cc1 | -8% | -66* | -18% | ? | 2% | -2%
Cc1ccc(CNS(=O)(=O)c2c(C)nc3sc(C)cn3c2=O)cc1 | · | 8 | 3% | · | 16%[46.1 µM] | ·
COC(=O)N[C@@H](c1cccc(C)c1)[C@]1(C(C)=O)CCCC1=O | · | · | · | 3%[14.2 µM] | · | ·
O=C(c1ccc(-c2ccc(Cl)cc2)o1)N1CCN(S(=O)(=O)c2cccs2)CC1 | 5% | -61* | -22% | · | · | ?
O=C(Nc1ccc(Cn2cccn2)cc1)c1ccc(COc2ccc(Br)cc2)cc1 | -3% | 22 | -19% | 3% | -13% | 9%
COc1ccc(/C=N/NC(=O)c2ccc(F)cc2)cc1CN1CCc2cc(OC)c(OC)cc2C1C (stereo not drawn) | 2% | 23 | -2% | ? | -28%[46.1 µM] | ?
O=C(NCC(c1ccco1)S(=O)(=O)c1ccc(Cl)cc1)c1ccccc1F (stereo not drawn) | · | 19 | 20% | · | -1%[46.1 µM] | ·
Clc1ccc(Cl)c2sc(N3CCOCC3)nc12 | · | 8 | 35% | -2%[46.1 µM] | ? | 13µM*
Clc1ccc2c(N/N=C/c3ccc(Br)cc3)ccnc2c1 | -81% | -73* | -33% | 3.3µM* | ? | 11µM*
COc1cccc(NS(=O)(=O)c2ccc3c(c2)CCCN3C(C)=O)c1 | 4% | -60* | · | -14% | -16% | -11%
COc1ccccc1Nc1c2c(nc3ccc(NC(=O)c4ccc(N(C)C)cc4)cc13)CCCC2 | · | -101* | -27% | 3.2µM* | ? | ·
Cc1ccc(NC(=O)c2ccc3c(c2)NC(=O)c2ccccc2S3)cc1 | · | -71* | ? | ? | · | ·
NC(=S)N/N=C/c1ccccc1O | -1% | -22 | -10% | · | · | 1%
COc1ccccc1-c1ccnc(-n2ncc(C(=O)NCc3cccnc3)c2C)n1 | · | · | 9% | · | · | ·
C=CCNCC(=O)N1N=C(c2ccc3ccccc3c2)CC1c1ccc(OC)cc1 (stereo not drawn) | -3% | -31 | -22% | 8.9µM* | 0% | ?
COc1ccccc1-c1nc(S(=O)(=O)c2ccccc2)c(N2CCC(C)CC2)o1 | · | 8 | -2% | ? | -27%[46.1 µM] | ·
O=C(C1CCCCC1)N1CCN(c2nc(-c3ccc(F)cc3)cs2)CC1 | -7% | -60* | ? | -10%[46.1 µM] | -3% | ?
O=C(COC(=O)c1cc([N+](=O)[O-])ccc1NCCO)Nc1ccc2c(c1)OCO2 | 0% | -9 | ? | ? | -28% | 11µM*
O=C(CCCCn1c(=O)c2ccccc2n(Cc2ccc(Cl)cc2)c1=O)NCc1ccccc1Cl | · | -29 | -21% | ? | -8%[46.1 µM] | ·
Cc1ccc(C)c(Nc2nnc(-n3nc(C)cc3C)c3ccccc23)c1 | · | -1 | -12% | 5%[46.1 µM] | -7%[46.1 µM] | ·
CC(Sc1ccccc1)C(=O)N1CCN(S(=O)(=O)c2ccccc2)CC1 (stereo not drawn) | 2% | -63* | -28% | 4% | -2% | 26%
CC(C)(C)OC(=O)N1Cc2ccccc2C[C@H]1C(=O)NCC(=O)Nc1ccc2c(c1)OCCO2 | 9% | -68* | ? | · | · | 1%
C/C(=N\NC(=O)c1cccnc1)c1cccc([N+](=O)[O-])c1 | 1% | -6 | -2% | · | · | 25%
SMILES | SARS PLpro yeast | HCMV antiviral | FMDV inh | Marburg entry inh | Lassa entry inh | HCV inhibitor
O=C(CCc1ccc(S(=O)(=O)NC2CCCCC2)cc1)Nc1ccccc1 | 1% | -69* | 15% | -8% | 6% | 7%
CN(NC(=O)c1cccc(Cl)c1)c1nc(-c2ccccc2)nnc1C(F)(F)F | 0% | -5 | ? | -20%[46.1 µM] | ? | -27%
COc1ccc(C(=O)C2CCCN(Cc3sc(N4CCCC4)nc3Cl)C2)c(OC)c1 (stereo not drawn) | 1% | -72* | ? | · | · | ?
CC(C)CCNC(=O)CN1C(=O)CCn2nc(-c3cn(C)c4ccccc34)cc21 | · | 17 | -13% | · | 0%[46.1 µM] | ·
CC(C)c1cc(C(F)(F)F)n2nc(C(=O)Nc3ccc4c(c3)OCO4)cc2n1 | -8% | 87 | 22% | 3% | 5% | 13µM*
O=C(Nc1nc(-c2ccccn2)cs1)c1ccccc1-n1cnnn1 | 0% | -92* | -9% | · | · | ?
CN(Cc1cccc(F)c1)C(=O)c1cccc(S(=O)(=O)N2CCN(Cc3ccccc3)CC2)c1 | -1% | · | ? | -20% | 11% | -25%
O=C(CCS(=O)(=O)c1cc2c(cc1Cl)NC(=O)CO2)NCc1ccccc1 | -3% | -20 | 8% | · | -23%[46.1 µM] | 17%
CC1=NOC(=O)/C1=C\c1ccc(-c2ccc(Cl)cc2Cl)o1 | -17% | -75* | ? | 1% | ? | -17%
CCN(CC)CCNC(=O)C1CCN(S(=O)(=O)c2c(C)noc2/C=C/c2ccccc2F)CC1 | -4% | -78*! | -2% | · | ? | 5.6µM*
O=C(c1ccc2c(c1)N(Cc1ccc(Cl)cc1)C(=O)c1ccccc1S2(=O)=O)N1CCCCCC1 | · | ? | 6% | ? | -25%[46.1 µM] | ·
CCN(c1ccc(C)cc1C)S(=O)(=O)c1nnc(NC(=O)c2ccccc2OC)s1 | · | -17 | ? | · | 11%[46.1 µM] | ·
CCOc1ccccc1NC(=O)NC(CC)c1c(-n2cccc2)sc2c1CCN(C)C2 (stereo not drawn) | · | -2 | -11% | · | -25%[46.1 µM] | ·
COc1ccc(-c2ccc(C(=O)NCc3ccncc3)c3occc23)c(C)c1 | · | -91* | -19% | · | · | ·
Cc1ccc(-n2nc3ccc(NC(=O)COc4ccccc4C)cc3n2)cc1 | · | 56 | -8% | · | 5%[46.1 µM] | ·
O=C(Nc1ccccc1F)c1coc(=O)c(Br)c1 | 3% | -7 | -27% | -19%[46.1 µM] | -8% | 31%
COc1ccc(/C=N/NC(=O)c2c(-c3ccccc3)noc2C)cc1 | 15% | -6 | ? | 27% | ? | -1%
COc1cc(C(C[N+](=O)[O-])c2c(C)cc3ccccn23)ccc1O (stereo not drawn) | -7% | -64* | 22µM* | -22%[46.1 µM] | · | ?
COCCn1c(C)cc(C(=O)CSc2nc3ccccc3c(=O)n2Cc2ccco2)c1C | 14% | -69* | -11% | ? | ? | ?
CCN1CCN(c2ccc(S(=O)(=O)N3CCCCC3)cc2NC(=O)COc2ccc(Cl)c(C)c2)CC1 | 1% | 17 | -13% | ? | -2%[46.1 µM] | 11µM*
COc1ccc(S(=O)(=O)Nc2ccccc2C(=O)Nc2nc(-c3ccc(F)cc3)cs2)cc1OC | -9% | -76* | -16% | ? | 11µM* | ?

Assay outcomes (PubChem)
